Some test systems named below: SK-MEL-2 melanoma; EKVX NSCLC; SN12C renal; UO-31 renal; TK-10 renal; ACHN renal; CAKI-1 renal; CCRF-CEM leukemia; MOLT-4 leukemia; SR leukemia; OVCAR-8 ovarian; OVCAR-5 ovarian; OVCAR-4 ovarian; SK-OV-3 ovarian; IGROV1 ovarian; HS 578T breast; NCI/ADR-RES ovarian; RPMI-8226 leukemia; OVCAR-3 ovarian; A498 renal.
Test in all cases: NCI-60 one-dose screen, 48 h (100 = growth as untreated, 0 = no growth, -100 = all killed)
Conditions in all cases: 10 µM unless noted

Each structure is given as a SMILES string. About 83,000 compounds went through this panel and 20% of them were active in at least one assay; those are over-represented in the sample as a whole.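 Percent growth is the endpoint: 0 to 100 indicates growth inhibition (40 means 60% inhibition), 0 means no net growth, and negative values indicate cell death.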 A number with no mark means an inactive call. Calls of active or inactive are those of the source. Rule for the calls: active = growth percent below 10; inactive = the rest.

In the case of `CC1CN(C2CCCCC2)C(=S)N(c2ccccc2)C1=O` (stereo not given), the growth was 122% with SK-MEL-2 melanoma; 101% in the experiment with EKVX NSCLC; 111% in the experiment on SN12C renal; 97.7% in the experiment with UO-31 renal; 116% with TK-10 renal; 110% in the experiment on ACHN renal. Moreover, the growth is 97.9% with CAKI-1 renal; 93.8% with CCRF-CEM leukemia; 70.4% in the experiment on MOLT-4 leukemia; 98.7% in the experiment on SR leukemia; 118% in the experiment with OVCAR-8 ovarian; 104% in the experiment with OVCAR-5 ovarian. Besides, the growth with OVCAR-4 ovarian was 97.2%; in the experiment with SK-OV-3 ovarian it was 116%; with IGROV1 ovarian, 105%; in the experiment on HS 578T breast, 109%; with NCI/ADR-RES ovarian it was 102%.

For the molecule `COc1ccc2c(c1OC)C(=O)O[C@H]2[C@H]1c2c(cc3c(c2OC)OCO3)CCN1C`, the growth with SK-MEL-2 melanoma was 106%; with EKVX NSCLC it was 95.4%; with SN12C renal, 100%; in the experiment with UO-31 renal, 85.9%; with TK-10 renal, 122%; in the experiment on ACHN renal, 95.8%. In addition, the growth in the experiment with CAKI-1 renal was 80.3%; in the experiment with CCRF-CEM leukemia, 101%; in the experiment on MOLT-4 leukemia it was 116%; with RPMI-8226 leukemia, 107%; in the experiment on OVCAR-8 ovarian, 95.8%; with OVCAR-5 ovarian, 96.2%. Moreover, the growth with OVCAR-4 ovarian was 105%; with SK-OV-3 ovarian, 111%; with IGROV1 ovarian, 102%; with OVCAR-3 ovarian, 124%; with HS 578T breast it was 96.5%; in the experiment on NCI/ADR-RES ovarian, 84.7%.

As for `COc1cc2cc(Oc3ccc(NC(=O)Nc4cc(C(F)(F)F)cc(C(F)(F)F)c4)cc3)c(C)nc2cc1OCCN1CCOCC1`, the growth was 32.9% in the experiment on SK-MEL-2 melanoma; 21.4% in the experiment with EKVX NSCLC; 8.87% (active) in the experiment with SN12C renal; 20.1% with UO-31 renal; 53.6% with TK-10 renal; 5.89% (active) in the experiment on ACHN renal. Besides, the growth with CAKI-1 renal is 15.3%; in the experiment with A498 renal it was 40.7%; in the experiment on CCRF-CEM leukemia, 9.65% (active); in the experiment on MOLT-4 leukemia it was 8.21% (active); in the experiment with OVCAR-8 ovarian, 17.2%; in the experiment with OVCAR-5 ovarian, 46.6%. The growth was 17.9% in the experiment on OVCAR-4 ovarian; 22.7% with SK-OV-3 ovarian; 33.5% in the experiment on IGROV1 ovarian; 60.6% in the experiment with HS 578T breast; 9.17% (active) with NCI/ADR-RES ovarian.

For `Cn1cc(-c2cc3ncnc(Nc4ccc(CC(=O)Nc5cc(C(C)(C)C)nn5C)cc4)c3s2)cn1`, the growth is 22.3% in the experiment on SK-MEL-2 melanoma; 84.6% with EKVX NSCLC; 26.4% in the experiment on SN12C renal; 28.8% with UO-31 renal; 56.5% in the experiment on TK-10 renal; 25.9% in the experiment with ACHN renal. For the same molecule, the growth in the experiment on CAKI-1 renal was 19.3%; with A498 renal, -7.97% (active); in the experiment on CCRF-CEM leukemia, 13.7%; in the experiment on MOLT-4 leukemia, 16.7%; with OVCAR-8 ovarian, 35.9%; in the experiment with OVCAR-5 ovarian, 102%. In addition, the growth in the experiment on OVCAR-4 ovarian was 28.1%; in the experiment with SK-OV-3 ovarian, 29.3%; in the experiment on IGROV1 ovarian, 28.9%; with OVCAR-3 ovarian, 61.4%; with HS 578T breast it was 32.3%; with NCI/ADR-RES ovarian it was 101%.

With `O=C(N/N=C/c1c(Cl)cccc1Cl)c1ccc(C(F)(F)F)nc1Nc1cccc(C(F)(F)F)c1`, the growth in the experiment on SK-MEL-2 melanoma was 26%; with EKVX NSCLC it was 16.9%; in the experiment with SN12C renal it was 1.33% (active); in the experiment with UO-31 renal it was 1.91% (active); in the experiment on TK-10 renal, 1.46% (active); in the experiment on ACHN renal, -15.7% (active). Moreover, the growth in the experiment with CAKI-1 renal is 13.8%; in the experiment on CCRF-CEM leukemia, -8.45% (active); in the experiment with MOLT-4 leukemia, -12.9% (active); with RPMI-8226 leukemia it was 13.8%; in the experiment with OVCAR-8 ovarian, 18.7%; in the experiment with OVCAR-5 ovarian, 20.5%. In addition, the growth with OVCAR-4 ovarian is 13.1%; in the experiment with SK-OV-3 ovarian, 15%; in the experiment with OVCAR-3 ovarian, -58% (active); in the experiment on HS 578T breast, 11.4%; in the experiment on NCI/ADR-RES ovarian, -4.2% (active).

With `CNCCCNc1nc2ccccc2c2c(=O)c3cc(OC)ccc3sc12`, the growth in the experiment on SK-MEL-2 melanoma is 113%; in the experiment on EKVX NSCLC, 87.4%; with SN12C renal, 78.4%; in the experiment with UO-31 renal, 52.4%; in the experiment on TK-10 renal it was 98.8%; with ACHN renal, 70.5%. Also, the growth in the experiment on CAKI-1 renal is 61.7%; in the experiment on CCRF-CEM leukemia, 11.9%; in the experiment on MOLT-4 leukemia, 48.3%; in the experiment on SR leukemia, -30.2% (active); in the experiment with OVCAR-8 ovarian, 72.7%; with OVCAR-5 ovarian, 92.2%. The growth is 61.2% with OVCAR-4 ovarian; 84.9% with SK-OV-3 ovarian; 68.1% with IGROV1 ovarian; 75.7% in the experiment with OVCAR-3 ovarian; 75% in the experiment with HS 578T breast; 80.6% in the experiment with NCI/ADR-RES ovarian.

`C=C1C(=O)O[C@H]2[C@H]1CC/C(COC(=O)CCSSCCC(=O)OC/C1=C/CC[C@@]3(C)O[C@H]3[C@H]3OC(=O)C(=C)[C@@H]3CC1)=C\CC[C@@]1(C)O[C@@H]21`: the growth in the experiment with SK-MEL-2 melanoma was 52.4%; in the experiment on EKVX NSCLC it was 12.6%; in the experiment on SN12C renal, -45.8% (active); with UO-31 renal, -88.1% (active); in the experiment on TK-10 renal, -33.8% (active); in the experiment with ACHN renal it was -85.2% (active). The growth in the experiment with CAKI-1 renal was 20.3%; in the experiment on CCRF-CEM leukemia, -23.6% (active); in the experiment on MOLT-4 leukemia, -26.8% (active); in the experiment with SR leukemia, -14.1% (active); with RPMI-8226 leukemia, -23.5% (active); in the experiment with OVCAR-5 ovarian, 17.7%. The growth is 29.9% in the experiment on OVCAR-4 ovarian; 89.9% in the experiment with SK-OV-3 ovarian; -49.6% (active) in the experiment with IGROV1 ovarian; -35.8% (active) with OVCAR-3 ovarian; 7.57% (active) in the experiment on HS 578T breast; 50.5% in the experiment with NCI/ADR-RES ovarian.

As for `N#CC1=C(N)Oc2c(sc3c(Br)cccc23)C1c1ccc([N+](=O)[O-])cc1` (stereo not given), the growth in the experiment with SK-MEL-2 melanoma is 39.6%; with EKVX NSCLC, 58.9%; in the experiment on SN12C renal it was 13.5%; with UO-31 renal it was 34.6%; in the experiment on TK-10 renal, 71.9%; in the experiment on ACHN renal it was 26.8%. In addition, the growth is 27.1% in the experiment on CAKI-1 renal; -11.8% (active) with A498 renal; 10% with CCRF-CEM leukemia; 5.93% (active) in the experiment with MOLT-4 leukemia; 25.3% with OVCAR-8 ovarian; 31.1% in the experiment on OVCAR-5 ovarian. Besides, the growth in the experiment on OVCAR-4 ovarian is 39.8%; in the experiment with SK-OV-3 ovarian it was 34%; with OVCAR-3 ovarian, 3.67% (active); in the experiment on HS 578T breast, 10.8%; with NCI/ADR-RES ovarian it was -26.9% (active).

Values taken from PubChem BioAssay (NCI).
